About 83,000 compounds went through this panel and 20% of them were active in at least one assay; those are over-represented in the sample as a whole.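 In brief: 96-well plates, 48 h treatment, single concentration, percent growth endpoint.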 Calls of active or inactive are those of the source.

For the experiment, the system named is NCI-H23 lung. Put plainly: NCI-60 one-dose screen, 48 h (100 = growth as untreated, 0 = no growth, -100 = all killed). Particulars: 10 µM unless noted. How it is done:
Growth inhibition of the NCI-H23 human Non-Small Cell Lung tumor cell line is measured as a screen for anti-cancer activity. Cells are grown in 96 well plates and exposed to the test compound for 48 hours. Compounds are tested at a single concentration, which is 10^-5 M for most compounds. The reported endpoint is percent growth (GI% or GIPRCNT), where numbers from 0 - 100% represent growth inhibition, and numbers from -100% - 0 represent cell death. For example, a value of 40 represents 60% growth inhibition. A value of 0 means no net growth occurred over the course of the experiment. A value of -40 indicates 40% of cells at the beginning of the experiment died by the end of the experiment. A value of -100 means all cells are dead at the end of the experiment.
NCI-60 Human Tumor Cell Lines Screen was performed using the standard one-dose NCI protocol, which is described in more detail at https://dtp.cancer.gov/discovery_development/nci-60/default.htm.
Compounds with GIPRCNT values below 10 were considered active. Activity score was based on GIPRCNT using the following formula: […]
Score is 0 for GIPRCNT values of 100 or above, 50 for GIPRCNT values of 0, and 100 for GIPRCNT values of -100.
Turning to `Cc1cccc2c(=O)c3c(sc12)c(NCCCN)nc1ccccc13`, the growth was 47.8% (inactive).

Consider `COc1ccc(OC)c(/C=C2\Oc3cc(O)ccc3C2=O)c1`, for which the growth is 96.1% (inactive).

As for `N#C/C(=C\c1ccc[nH]1)c1cc2ccccc2[nH]1`, the growth was 39.1% (inactive).

For the molecule `Cc1nc(-c2ccccc2)cc2c(O)c(C(=O)N/N=C/Cc3ccccc3)[nH]c(=O)c12`, the growth is 100% (inactive).

Take `O=C(c1ccc2ncc(-c3nc(NC4CC4)ncc3F)n2c1)N1CCOCC1`: the growth was 42.5% (inactive).

Consider `CCCCCn1c(=N)n(CC(O)COc2cccc(C)c2)c2ccccc21` (stereo not given), for which the growth is 7.8% (active).

Turning to `Cc1c(C(=O)Nc2nc(-c3ccccc3)cs2)nnn1-c1cccc2ccccc12`, the growth was 33% [50 µM] (inactive).

Take `O=C1/C(=C/c2ccc(Oc3ccccc3)cc2)N=C(c2ccccc2)N1CCc1cccs1`: the growth is 87.1% (inactive).

For `COc1cc(CNCCCN2C(=O)c3ccc4c5c(ccc(c35)C2=O)C(=O)N(CCCNCc2cc(OC)c(OC)c(OC)c2)C4=O)cc(OC)c1OC`, the growth is -74.8% (active).

For `CC1CCCCN1S(=O)(=O)c1ccc(CN=C=S)cc1` (stereo not given), the growth is 97.1% (inactive).

Regarding `CC(=O)OC[C@]1(C)C=C2C(=O)[C@](C)(O)C3(CC3)C(C)=C2[C@H]1OC(C)=O`, the growth was 75% (inactive).

For the molecule `COc1ccc(-c2nc3sc(C)nn3c2-c2nc3cc(C)c(C)cc3[nH]2)cc1`, the growth is 93.9% (inactive).

Consider `O=C1c2ccccc2-c2cn(Cc3ccccc3)c3cccc(c23)C1c1cccnc1` (stereo not given), for which the growth is 45.5% (inactive).

Consider `Oc1ccc(Cl)cc1CNc1nc2ccccc2[nH]1`, for which the growth was 65.2% (inactive).

`CCCCCCCC/C=C\CCCCCCCCOc1cccc(CC(=O)NCC[N+]2(C)CCCCC2)c1`: the growth is 71.9% (inactive).

Consider `CN1CCN(C)c2cncc(Br)c2C1=O`, for which the growth was 101% (inactive).

For the molecule `C=C[C@H]1C[C@@H]2C[C@@H]3[C@H]4C/C=C\C(=O)NCCCC5NC(=O)C(=C(O)/C=C/[C@@H]4CC(=O)[C@H]3[C@@H]2[C@H]1C)C5=O` (stereo not given in full), the growth was -8.31% (active).

On to `Nc1nc2c(s1)CCc1c-2c(Br)n(Cc2ccccc2)c1Br`, for which the growth is 91.8% (inactive).

Consider `COc1ccc(OC2=C(C#N)C(=N)N3c4ccccc4Sc4ccccc4C3N2)cc1` (stereo not given), for which the growth is 87.9% (inactive).

On to `COc1ccc(Sc2ccc3[nH]c(=O)nc(N)c3c2)cc1`, for which the growth is 101% (inactive).

Turning to `N#CC1=C(N)Oc2cc(N)ccc2C1c1ccc(F)cc1` (stereo not given), the growth was 81.6% (inactive).

Take `COc1ccc(/C=N\N2CCOCC2)cc1OC1CCCC1`: the growth was 99% (inactive).

For the molecule `CN([N-]C(=O)CC(=O)[N-]N(C)C(=S)c1ccccc1)C(=S)c1ccccc1.[Cu+2]`, the growth is -73.8% (active).

Turning to `COCCOC1=C(Cl)C(=O)c2ccccc2C1=O`, the growth was 29% (inactive).

On to `O=c1oc2ccccc2cc1-c1csc(N=Nc2c(O)[nH]c3ccc(Cl)cc23)n1`, for which the growth is 101% (inactive).

For `Brc1ccccc1Nc1ccc2nnc(-c3ccncc3)n2n1`, the growth was 92.3% (inactive).

Consider `Clc1cccc(Cl)c1Nc1ccc2nnc(-c3ccncc3)n2n1`, for which the growth is 95.8% (inactive).

On to `CC1(C)CC(=O)C2=C(C1)Nc1cc3c(cc1C2c1ccc(F)cc1)OCO3` (stereo not given), for which the growth was 96% (inactive).

Take `COc1ccc(Nc2nc(NCCNc3ccnc4cc(Cl)ccc34)nc(N3CCOCC3)n2)cc1`: the growth was 82.3% (inactive).

`COc1cc(C2CC(=O)Nc3c2ccc2ccccc32)cc(Br)c1OC` (stereo not given): the growth was 28.5% (inactive).

Consider `O=C(N/N=C(\CS(=O)(=O)c1ccccc1)c1cc2cc(Br)ccc2oc1=O)c1ccccc1`, for which the growth was 101% (inactive).

For `Cc1ccc(C2SCC(=O)N2NC(=O)c2[nH]c3ccc(F)cc3c2-c2ccccc2)cc1` (stereo not given), the growth is 86.6% (inactive).

`Cc1cc(NS(=O)(=O)c2ccc(NC(=O)COc3ccc(-c4cc5ccccc5[nH]4)cc3)cc2)no1`: the growth was 22.4% (inactive).

For the molecule `O=C1CN2CCC1C/C2=C\c1ccnc2c(Cl)cccc12` (stereo not given), the growth was 92.2% (inactive).

Turning to `COc1cc(-c2ccc3cc(OC)c(OC)c(OC)c3c2)cc(OC)c1OC`, the growth is 65.4% (inactive).

Take `COc1ncnc2c1ncn2C/C(Br)=C(\Br)CCl`: the growth is 15.1% (inactive).

Take `COC(=O)c1c2c(c(C)[n+]([O-])c1C)C(=O)C=C(NCc1ccc(Cl)cc1)C2=O`: the growth is -35.7% (active).

In the case of `CCN(CC)c1ccc(/C=C(\C#N)c2cc3ccccc3[nH]2)cc1`, the growth is 79.2% (inactive).

In the case of `O=C1OCC2=C1C(c1ccc3c(c1)OCO3)CC(=O)N2c1cccc(Cl)c1` (stereo not given), the growth is 90.2% (inactive).

Regarding `C=C1CC[C@@H]2[C@@](C)(CCC[C@]2(C)C(=O)O)[C@@H]1CC[C@H](CO)CCO`, the growth was 102% (inactive).

For the origin of these results see PubChem BioAssay (NCI).
